Compound activity as filed in PubChem.
SW480 rerep = inducers of DNA re-replication in SW480 colon cancer cells. SW480 DNA re-replication, Hoechst DNA content imaging, 48 h. Potency, µM (titrated, usually from 46.1 µM), for inactives: top-dose re-replication activation, most hits filed as activators. actives 1.8% (n = 340,000); note: % of control where 0% means no effect; nearly all actives have a fitted effect of over 55% in size
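Cells (250 per well) received 23 nL compound or DMSO by pin tool and were kept 48 hr at 37 C, 5% CO2. Nuclei were then stained with Hoechst for 40 min and scanned for DNA content.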
ELG1 DNA repair = ELG1-dependent DNA repair inhibition; HEK293T ELG1-luciferase reporter, luminescence, 16 h; DNA damage induced by 5-fluorouridine; Potency, µM (doses to about 46.1 µM), for inactives: at the top dose activity change, negative = inhibition, hits mostly inhibitors; actives 2.3% (n = 330,000); AID 504467; note: % is set by controls: 0 for no effect and ±100 for the full control effect; nearly all actives have a fitted effect of over 55% in size
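Quantitative HTS, concentration-response format. 2,000 cells/well co-treated with 5-fluorouridine and compound, 16 hr in 5% CO2 at 37 °C; ONE-Glo luminescence read after 30 min.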
MCF10A rereplic = inducers of DNA re-replication in MCF 10A breast cells; MCF 10A DNA re-replication, Hoechst nuclear intensity, 48 h; Potency, µM (doses to about 46.1 µM), without a hit: top-dose activity, positive = re-replication, usual class: activators; actives 2.9% (n = 350,000); AID 624296; note: % of control where 0% means no effect; nearly all actives have a fitted effect of over 50% in size
Gal4-VP16 FLuc = Gal4-VP16 reporter inhibition counter-screen | Drosophila S2 Gal4-VP16 UAS-luciferase, luminescence, 20 h | Potency, µM (titrated, usually from 53.6 µM), for inactives: at the top dose activity, negative = inhibition, hits mostly inhibitors | actives 3.5% (n = 310,000);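 note: Gal4-VP16 expression switched on by copper sulfate through the metallothionein promoter; % is set by controls: 0 for no effect and ±100 for the full control effect; nearly all actives have a fitted effect of over 50% in size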
RORgamma inh = blocks mouse ROR gamma transcriptional activity; Potency, µM (series often up to 53.6 µM), for inactives: at the top dose activity change, negative = inhibition, actives largely listed as inhibitors; AID 2551; actives 5.4% (n = 310,000); P51450; Drosophila S2 Gal4-RORgamma UAS-luciferase reporter, 20 h; note: % is set by controls: 0 for no effect and ±100 for the full control effect; nearly all actives have a fitted effect of over 60% in size
Target sequence (P51450 whole entry, looked up, the tested form may be a part): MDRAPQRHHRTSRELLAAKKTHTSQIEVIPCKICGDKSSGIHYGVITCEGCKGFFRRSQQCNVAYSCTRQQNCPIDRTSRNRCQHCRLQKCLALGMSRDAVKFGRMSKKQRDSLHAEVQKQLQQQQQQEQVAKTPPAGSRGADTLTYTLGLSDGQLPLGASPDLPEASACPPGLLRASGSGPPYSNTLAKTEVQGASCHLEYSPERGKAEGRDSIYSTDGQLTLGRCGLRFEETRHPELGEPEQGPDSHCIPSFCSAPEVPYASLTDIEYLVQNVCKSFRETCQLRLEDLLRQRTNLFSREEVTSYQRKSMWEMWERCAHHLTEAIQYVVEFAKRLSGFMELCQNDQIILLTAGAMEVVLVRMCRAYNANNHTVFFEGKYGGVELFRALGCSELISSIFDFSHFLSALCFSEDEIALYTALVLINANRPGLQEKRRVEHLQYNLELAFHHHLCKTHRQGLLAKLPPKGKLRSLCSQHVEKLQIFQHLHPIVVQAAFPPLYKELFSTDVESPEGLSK
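Drosophila S2 cells stably expressing Gal4-DBD/mouse RORγ fusion under metallothionein promoter plus UAS-luciferase; compound 1 h, then 700 uM CuSO4 induction for 20 h at ambient temperature; inhibition read as reduced luminescence.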
* hit, by the source's call; ? = inconclusive; / = no result shown; [ ] = dose if it differs, or a comment. Rows were chosen to be rich in hits. Some 10% of all compounds tested hit in one or more screens of this group. Calls come from the whole dose curve; as a rule, active = well fitted curve in the direction sought with a large enough effect; inconclusive = small, poorly fitted or top-dose-only effect, or another doubt; inactive = no such curve, though single readings can be large; an effect the other way counts as inactive or inconclusive. Potency is the fitted concentration of half-maximal effect.

SMILES | SW480 rerep | ELG1 DNA repair | MCF10A rereplic | Gal4-VP16 FLuc | RORgamma inh
CC1CCN(S(=O)(=O)c2ccc(C(=O)Nc3nnc(C4CC4)o3)cc2)CC1 | 13µM* | -23% | ? | 0.32µM* | 0.35µM*
CCOC(=O)c1ccc(NC(=O)c2ccc(NC(=O)c3ccccc3)cc2)cc1 | ? | -19% | ? | 11% | 4%
c1ccc(Cc2noc(CN3CCCC(CN4CCOCC4)C3)n2)cc1 (centres undefined) | 2% | -4% | 3% | -11% | 5%
COc1ccc(-c2ccc3c(=O)cc(-c4ccsc4)oc3c2)cn1 | ? | -20% | ? | / | /
Cc1cc(C)c(NC(=O)c2ccc(S(=O)(=O)N(C)C)cc2)c(C)n1 | ? | 1% | 18µM* | 2% | 13%
O=c1[nH]c(C2CC2)nc2sc3c(c12)CCCC3 | -6% | 5% | -11% | 16% | 10%
CN1C2CCC1CC(NS(=O)(=O)c1cc(Cl)c(Cl)cc1Cl)C2 (centres undefined) | 0% | 12% | ? | -6% | -12%
COc1cccc(C(=O)COc2cccc(NC(=O)c3cccc([N+](=O)[O-])c3)c2)c1 | 10% | 13µM* | ? | 1% | ?
Cc1ccc(N=Nc2ccc(O)c3ncccc23)cc1C | ? | ? | 8% | 0.5µM* | 0.14µM*
Cc1noc(C)c1NC(=O)Nc1ccc2c(c1)C(=O)N([C@H](C)CO)C[C@H](C)[C@@H](CN(C)C(=O)NC(C)C)O2 | 3%[9.22 µM] | 3% | 0% | / | /
Cc1ccc(S(=O)(=O)NC(C)C(=O)NC(C)c2cccs2)cc1 (centres undefined) | -5% | 8% | -16% | 0% | -13%
Cc1ccc(Nc2c([N+](=O)[O-])c(=O)oc3ccccc23)cc1 | ? | ? | ? | -17% | 4%
CN(C)C(=O)CSc1nnc(-c2ccc(S(=O)(=O)N3CCCC3)cc2)n1C | ? | -1% | ? | 0% | -26%
COc1ccc(S(=O)(=O)N2CCOC2CNC(=O)C(=O)NCCc2c[nH]c3ccccc23)cc1C (centres undefined) | 8% | 26µM* | 4% | -11% | ?
Cc1ccc(-n2c([C@@H]3C[C@H]3c3ccccc3)n[nH]c2=S)cc1 | ? | 8% | ? | ? | 2.8µM*
C=CCn1cc(/C=N/Nc2nc3ccccc3[nH]2)c2ccccc21 | 20% | ? | ? | 7.1µM* | 4.5µM*
CCNC(=S)NC1CC2CCCC(C1)N2CCc1ccccc1 (centres undefined) | ? | ? | 0.73µM* | -2% | -24%
O=C(CSc1ccc(Cl)cc1)Nc1ccc(-c2nc3ccccc3[nH]2)cc1 | ? | ? | 21µM* | ? | ?
Cc1cc(Cl)ccc1C(=O)C1CCCN(C(=O)c2ccc3ncccc3c2)C1 (centres undefined) | 8% | -16% | ? | 14% | 34%
S=C(Nc1ccccc1Oc1ccccc1)NC1CCCC1 | 5% | ? | 3% | 7.1µM* | 3.2µM*
CCOc1ccc(NC(=O)c2cc3ccccc3cc2O)cc1 | -15% | ? | 16µM* | -27% | -24%
CCC(C)(C)NC(=O)c1ccc(Sc2nncn2C)c([N+](=O)[O-])c1 | -2% | 2% | 1% | -9% | -19%
COc1ccc(NC(=S)NCCc2ccccc2OC)c(OC)c1 | 5% | -18% | 1% | ? | -136%
O=C(C[n+]1ccc(/C=N/O)cc1)N(Cc1ccccc1)Cc1ccccc1 | 10% | ? | 1% | 0% | 20%
CNC(=O)COC(=O)/C=C/c1nc2ccccc2s1 | ? | ? | 0.65µM* | 29% | -2%
SMILES | SW480 rerep | ELG1 DNA repair | MCF10A rereplic | Gal4-VP16 FLuc | RORgamma inh
O=C(NC(=S)N1CCN(Cc2ccc3c(c2)OCO3)CC1)c1cccc(Br)c1 | 0% | -22% | 11% | 0.63µM* | 0.56µM*
O=C(COc1ccc2ccccc2c1)NNC(=O)c1ccc([N+](=O)[O-])cc1 | 0% | 7% | -1% | 2% | 3%
COC(=O)c1cccc(CSc2nc(-c3ccccc3)c(C#N)c(=O)[nH]2)c1 | -9% | 0% | ? | -15% | 0%
COc1cccc2sc(Nc3nc(-c4cc5ccccc5oc4=O)cs3)nc12 | 5.2µM* | ? | 1.3µM* | ? | ?
COc1ccc2cc3c(N)nn(C(=O)Cc4c[nH]c5ccccc45)c3nc2c1 | ? | 1.5µM* | ? | -23% | ?
Fc1ccc2cnc(-c3ccccc3F)cc2c1 | -14% | ? | 18µM* | / | /
CCOC(=O)c1ccc(N2C(=O)C3C(/C=C/c4ccccc4)OC4(C(=O)c5ccccc5C4=O)C3C2=O)cc1 (centres undefined) | -6% | -1% | 26µM* | -16% | 24%
CCCCC(CCc1ccccn1)C(=O)c1ccccc1 (centres undefined) | -3% | / | ? | / | /
COc1ccc(NC(=O)N(C)C[C@H]2Oc3c(NC(=O)Nc4ccc(C(F)(F)F)cc4)cccc3C(=O)N([C@H](C)CO)C[C@@H]2C)cc1 | -5% | ? | ? | / | /
NC(=O)[C@@H]1CCCN1 | / | / | / | 9% | 5%
CCCNC(=S)Nc1ccc(Oc2ccccc2)cc1 | ? | 3% | 22% | 11µM* | 13µM*
CCC(CC)c1nnc(NC(=O)Oc2ccccc2)s1 | -3% | -12% | -2% | 0% | -3%
O=C(Nc1cc(F)ccc1F)C1CCCN(c2ncnc3c2nc2n3CCCCC2)C1 (centres undefined) | -40% | ? | 12% | 4% | 37%
Nc1ccc(Br)cc1C(NCC(=O)O)c1ccccc1 (centres undefined) | 6.5µM* | 11% | -2% | 15% | 12%
O=C(NNC(=O)c1nn(-c2ccc(F)cc2)ccc1=O)c1ccc(C(F)(F)F)cc1 | -14% | -2% | 1% | 0% | 0%
CCCN1CCc2c(sc(NC(=O)c3ccc(S(=O)(=O)N(C)c4ccccc4)cc3)c2C(N)=O)C1 | ? | ? | 6.5µM* | -28% | -19%
CCOC(=O)N1CCN(C(=O)CCCn2c(=S)[nH]c3ccsc3c2=O)CC1 | 7% | -12% | -8% | -8% | -24%
C[N+](C)(C)CCC(=O)N1C/C(=C/c2ccccc2)C(=O)/C(=C\c2ccccc2)C1 | 0.73µM* | / | ? | / | /
COc1ccc(NC(=O)COC(=O)CCc2nc3ccccc3c(=O)[nH]2)c(OC)c1 | -5% | 14% | -2% | / | /
Cc1ccc(-n2cc[nH]c2=S)c(C)c1 | -20% | 1% | 0% | ? | 10µM*
CC1=NN(C(=O)c2ccccc2-n2cccc2)C(O)(C(F)(F)F)C1 (centres undefined) | -20% | -8% | 6% | ? | 10µM*
CCOc1ccc(N)c(SSc2cc(OCC)ccc2N)c1 | 17% | ? | ? | 6.3µM* | 7.9µM*
O=c1c(-c2cccc(Cl)c2)nc2cncnc2n1Cc1ccccc1 | / | / | / | -3% | 30%
COc1ccc(OC)c(/C=N/NC(=O)C(=O)N2CCCC2)c1 | 1% | 15% | -4% | -6% | -7%
O=C(C1=C[C@@H](c2coc3ccccc3c2=O)C[C@@H](OCc2ccc(CO)cc2)O1)N1CCN(Cc2ccc3c(c2)OCO3)CC1 | -4% | ? | -4% | ? | -22%
